Values joined by “and” are separate entries in the source; they are usually repeats but may differ in a detail not shown here. Equal entries are not always repeated. This is part of a sample that, as a whole, favours compounds with a hit. Of some 83,000 tested, about 20% had one in any assay.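 96-well plates, one dose, 48 hours. Percent growth reported; active if below 10.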 Values without a mark were called inactive. Active and inactive are the calls of the source.
Key:
Assay in all cases: NCI-60 one-dose screen, 48 h (100 = growth as untreated, 0 = no growth, -100 = all killed)
[1] = tested on: DU-145 prostate; settings: 10 µM unless noted
[2] = tested on: MALME-3M melanoma; settings: 10 µM unless noted
[3] = tested on: MDA-MB-231 breast; settings: 10 µM unless noted
[4] = tested on: RXF 393 renal; settings: 10 µM unless noted
[5] = tested on: SF-268 CNS; settings: 10 µM unless noted
[6] = tested on: SF-295 CNS; settings: 10 µM unless noted
[7] = tested on: SF-539 CNS; settings: 10 µM unless noted
[8] = tested on: UACC-257 melanoma; settings: 10 µM unless noted
[9] = tested on: M14 melanoma; settings: 10 µM unless noted
[10] = tested on: HCT-15 colon; settings: 10 µM unless noted
[11] = tested on: HT29 colon; settings: 10 µM unless noted
[12] = tested on: SNB-19 CNS; settings: 10 µM unless noted
[13] = tested on: U251 CNS; settings: 10 µM unless noted
[14] = tested on: PC-3 prostate; settings: 10 µM unless noted
[15] = tested on: SK-MEL-5 melanoma; settings: 10 µM unless noted
[16] = tested on: UACC-62 melanoma; settings: 10 µM unless noted
[17] = tested on: LOX IMVI melanoma; settings: 10 µM
[18] = tested on: SK-MEL-28 melanoma; settings: 10 µM unless noted
[19] = tested on: SNB-75 CNS; settings: 10 µM unless noted
[20] = tested on: K-562 leukemia; settings: 10 µM unless noted

Compound	growth [1] [%]	growth [2]	growth [3] [%]	growth [4]	growth [5] [%]	growth [6]	growth [7] [%]	growth [8] [%]	growth [9] [%]	growth [10] [%]	growth [11]	growth [12] [%]	growth [13] [%]	growth [14] [%]	growth [15] [%]	growth [16]	growth [17]	growth [18] [%]	growth [19]	growth [20] [%]
NNc1cccc([N+](=O)[O-])c1	104	101%	58.9	122%	72.6	89.5%	100	99	99.9	101	99.6%	107	89	86.4	109	77.2%	76.6%	115		
Nc1cccc2cccc([N+](=O)[O-])c12	118	111%		110%	109	95.6%	113	100	107		106%	102	101	103	111	98.9%	105%	96.4	81.8%	
CC1(C=O)CCC23COC4(CCC5C6(C)CCC(OC7OCC(OC8OC(CO)C(O)C(OC9OC(CO)C(O)C(O)C9O)C8OC8OCC(O)C(O)C8O)C(O)C7OC7OC(CO)C(O)C(O)C7O)C(C)(C)C6CCC5(C)C4(C)CC2O)C3C1 (stereo not drawn)																-69% [100 µM] (active) and -57.3% [100 µM] (active)				
CC1=CC(=NC(=O)CBr)C=C/C1=N\S(=O)(=O)c1ccccc1	76.8	21.9%	67.5	82.4%	64.8		91.6		72.8	36.6	39.9%		67.3	77.5	57.1	66.7%	9.2% (active)	73.1	67.6%	
Cc1ccccc1NC(=O)Cc1csc2[n+]1C(=O)/C(=C/c1ccc([N+](=O)[O-])cc1)S2		99.3%	97.7	111%	95.9	99.7%	104	104	85.8	100	113%	102	92.2	85.9	94.3	88.2%	86.6%	95.8	80.9%	88.3
CCN(CC)c1ccc(/C=C\C(=O)c2ccc(NC(C)=O)cc2)cc1	60.1	117%	65.7	79.4%	83.6	35.6%	67.3	78.3		45.6	39.5%	61.5	41.9	71.9	97.4	78.5%	74.1%	82	-0.746% (active)	
CCN(CC)CCNc1ccc([N+](=O)[O-])c2sc3ccccc3c(=O)c12		-8.2% (active)	56.2	5.72% (active)	32.2	7.95% (active)	21.9	29.3	34.1	23	9.13% (active)	34.8	22.8	27.3	21.1	35.7%	19.4%	35.4	34.8%	10.2
